# Test results: PubChem BioAssay (EPA / NIEHS)
# Active and inactive are the calls of the source. The calls were made as follows: active = hit-call score of the fitted dose curve at least 0.9, where 1 is the maximum; inactive = score below 0.9.
# Assays:
# [1] = APR_HepG2_P-H2AX_72hr: Apredica 72-hour HepG2 Assay for H2AX Phosphorylation (AID 2282916); settings: imaging, actives raise or lower the signal;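 also: phospho-histone H2A.x immunostain intensity per cell marking DNA damage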
# In short: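 HepG2; cpd 0.39–200 uM ×10 conc, duplicates; 0.5% DMSO; 72 hr. Fix 3.7% formaldehyde 30 min RT, 0.5% Triton X-100 10 min. Anti-phospho-H2A.x 1:200 + Hoechst 2 ug/mL, 60 min RT; ArrayScan imaging.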
# [2] = APR_HepG2_MitoMembPot_72hr: Apredica 72-hour HepG2 Assay for Mitochondrial Membrane Potential (AID 2282917); settings: imaging, actives raise or lower the signal
# In short: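 Membrane potential read by MitoTracker Red CMXRos (250 nM, 30 min, pre-fixation) fluorescence imaging of HepG2 after 72 hr exposure. Ten concentrations, 0.39–200 uM, duplicate wells, 0.5% DMSO; fitted in both directions against DMSO baseline.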
# [3] = APR_HepG2_MitoticArrest_72hr: Apredica 72-hour HepG2 Assay for Mitotic Arrest (AID 2282918); settings: high-content imaging, actives raise or lower the signal
# In short: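 HepG2, 72 hr exposure, 0.39–200 uM in duplicate, 0.5% v/v DMSO final. Formaldehyde-fixed, Triton-permeabilized, anti-phospho-histone H3/FITC plus Hoechst. ArrayScan imaging at 20x; curves fit bidirectionally against DMSO baseline.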
# [4] = APR_HepG2_MicrotubuleCSK_72hr: Apredica 72-hour HepG2 Assay for Microtubule CSK Stabilty (AID 2282919); settings: HepG2 microtubule cytoskeleton, high-content imaging, actives raise or lower the signal
# In short: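 Read-out is tubulin fluorescence intensity from high-content imaging of HepG2 cells, with nuclei identified by Hoechst 33342. Treatment lasts 72 h at 0.39–200 uM, and curves are fitted bidirectionally against the DMSO negative control.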
# [5] = APR_HepG2_P-H2AX_24hr: Apredica 24-hour HepG2 Assay for H2AX Phosphorylation (AID 2282920); settings: high-content imaging, actives raise or lower the signal
# In short: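 HCS fluorescence imaging of phospho-H2A.x immunostain (with Hoechst 33342 nuclear counterstain) in HepG2 after 24 hr compound exposure; 10 concentrations, 0.39–200 uM, duplicate wells, 0.5% v/v DMSO. Gain or loss of signal fitted relative to DMSO baseline.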
# [6] = APR_HepG2_StressKinase_72hr: Apredica 72-hour HepG2 Assay for Stress Kinase (AID 2282921); settings: HepG2 stress kinase (phospho-c-Jun) imaging, actives raise or lower the signal
# In short: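 Dose 0.39–200 uM (10 pts, duplicate), 0.5% DMSO; 72 h; fix 3.7% formaldehyde 30 min RT; Triton permeabilize; anti-phospho-c-Jun/Cy3 + Hoechst 60 min RT; image 20x; fit gain/loss vs DMSO.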
# [7] = APR_HepG2_StressKinase_24hr: Apredica 24-hour HepG2 Assay for Stress Kinase (AID 2282922); settings: HepG2 stress kinase (phospho-c-Jun) imaging, actives raise or lower the signal
# In short: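 HepG2, 24 hr dosing, 0.39–200 uM in duplicate, 0.5% DMSO; formaldehyde fix (3.7%), 0.5% Triton X-100; anti-phospho-c-Jun + Cy3 secondary, Hoechst counterstain; ArrayScan imaging; bidirectional curve fit vs DMSO baseline.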
# [8] = APR_HepG2_p53Act_72hr: Apredica 72-hour HepG2 Assay for p53 Activation (AID 2282923); settings: high-content imaging, actives raise or lower the signal;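 also: average cellular p53 protein immunofluorescence intensity in HepG2 cells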
# In short: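 10-pt conc. 0.39–200 uM, duplicate, 0.5% DMSO; 72 hr exposure; 3.7% formaldehyde fix, 0.5% Triton perm; sheep anti-p53/Cy5 + Hoechst; ArrayScan 20x, 6 images/well; gain/loss fit vs DMSO.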
# [9] = APR_HepG2_MitoMass_72hr: Apredica 72-hour HepG2 Assay for Mitochondrial Mass (AID 2282924); settings: high-content imaging, actives raise or lower the signal;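 also: MitoTracker Red CMXRos stain intensity per cell imaged as mitochondrial mass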
# In short: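 HepG2, 72 hr cmpd, 10 conc 0.39–200 uM in dup, DMSO 0.5% v/v. MitoTracker Red CMXRos 250 nM 30 min pre-fix; formaldehyde 3.7% fix 30 min RT. HCS imaging, gain/loss fit vs DMSO.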
# [10] = APR_HepG2_NuclearSize_72hr: Apredica 72-hour HepG2 Assay for Nuclear Size (AID 2282925); settings: high-content imaging, actives raise or lower the signal
# In short: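 HepG2; cpd 0.39–200 uM, 10 conc, duplicate; 72 h; DMSO 0.5% v/v; fix 3.7% formaldehyde 30 min RT; Triton permeabilization; Hoechst 2 ug/mL; HCS imaging 20x; nuclear diameter; gain/loss fit vs DMSO.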
# [11] = ATG_CRE_CIS: Attagene CIS-FACTORIAL HepG2 Assay for human cAMP Responsive Element (CRE) binding protein 3 (AID 2282926); settings: HepG2 CRE cis-reporter, Attagene multiplexed mRNA; actives raise or lower the signal
# In short: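 Endogenous CRE-binding activity in HepG2 is reported through a cis-regulated transfected reporter. Following a day of exposure, mRNA levels are determined by reverse transcription PCR and fluorescent fragment analysis; fits run in both directions versus DMSO.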
# [12] = target: CCAAT/enhancer-binding protein beta (Homo sapiens) (UniProt P17676); test: ATG_C_EBP_CIS: Attagene CIS-FACTORIAL HepG2 Assay for human CCAAT/Enhancer Binding Protein (C/EBP) beta (AID 2282927); settings: HepG2 Attagene cis-factorial transcription factor reporter; actives raise or lower the signal
# In short: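 Endogenous C/EBPb-driven reporter transcripts measured in transfected human HepG2 cells at 24 h via RT-PCR and capillary electrophoresis of labelled fragments. Activity fitted in both directions relative to DMSO baseline.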
# [13] = ATG_CMV_CIS: Attagene CIS-FACTORIAL HepG2 Assay for human CMV (Internal Marker) (AID 2282928); settings: HepG2 CMV promoter reporter, transcription factor profiling; actives raise or lower the signal;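 also: endpoint acts as a background internal control marker rather than a target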
# In short: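 After transient transfection of HepG2 with reporter transcription units driven by cis-regulatory promoters, cells receive test chemical for 24 h. Labeled reporter amplicons, digested with HpaI, are sized and quantified by capillary electrophoresis against DMSO.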
# [14] = ATG_DR4_LXR_CIS: Attagene CIS-FACTORIAL HepG2 Assay for human Liver X Receptor (LXR), DR4 submotif (AID 2282929); settings: HepG2 Attagene DR4 cis-reporter, mRNA transcription; actives raise or lower the signal
# In short: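 Transiently transfected HepG2 liver cells; cis-regulated reporters; 24 h dosing. RT-PCR plus CE read-out of reporter mRNA. DMSO baseline, bidirectional curve fitting.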
# [15] = ATG_AP_1_CIS: Attagene CIS-FACTORIAL HepG2 Assay for human Activator Protein 1 (AP-1) (AID 2282931); settings: HepG2 Attagene cis-factorial AP-1 reporter mRNA; actives raise or lower the signal
# In short: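 We transfected HepG2 cells transiently with a set of cis-regulated reporter transcription units, dosed them for 24 h, and quantified reporter mRNA via RT-PCR and capillary electrophoresis, scoring gain or loss of signal relative to DMSO.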
# [16] = ATG_AP_2_CIS: Attagene CIS-FACTORIAL HepG2 Assay for human Activator Protein 2 (AP-2) (AID 2282932); settings: HepG2 AP-2 cis-reporter, Attagene transcription factor profiling; actives raise or lower the signal
# In short: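 HepG2, transient MRTU transfection, cis-regulated reporters; 24 h compound exposure; RNA isolated, RT-PCR, 6-FAM labelling, HpaI digest, CE fluorescence. DMSO = negative control/baseline, bidirectional fit.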
# [17] = ATG_BRE_CIS: Attagene CIS-FACTORIAL HepG2 Assay for human Bone Morphogenetic Protein (BMP) Response Element (BRE) (AID 2282933); settings: HepG2 BMP response element reporter, Attagene transcription factor profiling; actives raise or lower the signal
# In short: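 Endogenous transcription factor activity at a BMP response element was monitored in transfected HepG2 cells 24 h after dosing. Fluorescent RT-PCR products were resolved by capillary electrophoresis, and activity was fitted in both directions versus DMSO.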
# [18] = target: Transcription factor E2F1 (Homo sapiens) (UniProt Q01094); test: ATG_E2F_CIS: Attagene CIS-FACTORIAL HepG2 Assay for human E2F Transcription Factor 1 (AID 2282935); settings: HepG2 Attagene cis-reporter, E2F reporter RNA transcripts; actives raise or lower the signal
# In short: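 Cis-element reporter mRNA induction in transiently transfected HepG2, 24 h exposure. Activity fitted in both directions relative to DMSO negative control.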
# [19] = target: Aryl hydrocarbon receptor (Homo sapiens) (UniProt P35869); test: ATG_Ahr_CIS: Attagene CIS-FACTORIAL HepG2 Assay for human Aryl Hydrocarbon Receptor (Ahr) (AID 2282930); settings: HepG2 AhR cis-factorial reporter transcription; actives raise or lower the signal
# In short: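 Reporter mRNA levels, quantified by RT-PCR and fluorescent capillary electrophoresis, reflect endogenous AhR transcriptional activity in HepG2 cells carrying transfected cis-promoter reporter constructs. Readout at 24 h post-dose; gain or loss fitted against DMSO baseline.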
# Sequence of CCAAT/enhancer-binding protein beta (Homo sapiens) (P17676 whole entry, looked up, the tested form may be a part): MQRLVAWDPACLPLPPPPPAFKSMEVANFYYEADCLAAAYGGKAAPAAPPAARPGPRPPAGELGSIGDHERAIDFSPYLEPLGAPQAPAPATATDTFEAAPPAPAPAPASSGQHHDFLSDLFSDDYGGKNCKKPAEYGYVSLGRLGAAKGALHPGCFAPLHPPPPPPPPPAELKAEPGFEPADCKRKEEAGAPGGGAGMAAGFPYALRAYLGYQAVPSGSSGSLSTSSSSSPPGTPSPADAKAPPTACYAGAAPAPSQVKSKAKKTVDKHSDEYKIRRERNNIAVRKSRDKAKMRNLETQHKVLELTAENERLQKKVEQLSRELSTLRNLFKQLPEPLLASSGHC
# Sequence of Transcription factor E2F1 (Homo sapiens) (Q01094 whole entry, looked up): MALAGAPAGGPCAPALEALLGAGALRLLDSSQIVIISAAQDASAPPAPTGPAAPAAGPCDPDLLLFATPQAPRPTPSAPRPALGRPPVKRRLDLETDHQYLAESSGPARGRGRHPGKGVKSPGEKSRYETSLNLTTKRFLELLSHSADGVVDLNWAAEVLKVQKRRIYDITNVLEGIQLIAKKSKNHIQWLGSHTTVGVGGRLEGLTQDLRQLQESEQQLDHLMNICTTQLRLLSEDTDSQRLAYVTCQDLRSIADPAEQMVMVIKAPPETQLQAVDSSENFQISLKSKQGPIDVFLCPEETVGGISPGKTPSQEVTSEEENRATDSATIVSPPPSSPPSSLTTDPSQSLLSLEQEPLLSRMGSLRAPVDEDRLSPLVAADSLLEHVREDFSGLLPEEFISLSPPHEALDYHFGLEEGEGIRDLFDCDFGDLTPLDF
# Sequence of Aryl hydrocarbon receptor (Homo sapiens) (P35869 whole entry, looked up): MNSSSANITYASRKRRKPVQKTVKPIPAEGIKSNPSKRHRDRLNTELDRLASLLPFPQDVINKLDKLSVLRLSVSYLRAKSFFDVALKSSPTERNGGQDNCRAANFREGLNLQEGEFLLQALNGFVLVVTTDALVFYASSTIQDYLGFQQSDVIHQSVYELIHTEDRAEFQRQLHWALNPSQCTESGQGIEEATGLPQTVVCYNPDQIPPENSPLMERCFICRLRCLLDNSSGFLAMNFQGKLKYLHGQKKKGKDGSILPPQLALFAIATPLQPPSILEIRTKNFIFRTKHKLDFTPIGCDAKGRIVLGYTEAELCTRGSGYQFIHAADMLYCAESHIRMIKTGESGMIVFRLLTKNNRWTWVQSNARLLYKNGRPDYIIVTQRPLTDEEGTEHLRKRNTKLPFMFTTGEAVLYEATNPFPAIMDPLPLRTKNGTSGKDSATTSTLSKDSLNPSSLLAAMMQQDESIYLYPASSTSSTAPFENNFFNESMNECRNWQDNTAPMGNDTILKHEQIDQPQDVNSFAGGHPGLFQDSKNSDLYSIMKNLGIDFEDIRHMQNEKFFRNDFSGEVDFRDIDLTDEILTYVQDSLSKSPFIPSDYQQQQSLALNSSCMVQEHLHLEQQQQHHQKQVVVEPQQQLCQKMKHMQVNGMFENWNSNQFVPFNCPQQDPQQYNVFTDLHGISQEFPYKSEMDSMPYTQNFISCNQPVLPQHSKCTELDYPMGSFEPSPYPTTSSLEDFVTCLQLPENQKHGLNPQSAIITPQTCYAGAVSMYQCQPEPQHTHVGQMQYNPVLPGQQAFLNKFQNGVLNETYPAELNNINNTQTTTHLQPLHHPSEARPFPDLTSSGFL
smiles,measurement,setting,value
COc1ccc(C(=O)Nc2nc3ccccc3c(NCc3ccccc3)c2C#N)cc1,AC50,[1],47.8 µM (active)
same,AC50,[2],1.45 µM (active)
same,AC50,[3],108 µM (active)
same,outcome,[4],inactive
same,AC50,[5],106 µM (active)
same,outcome,[6],inactive
same,outcome,[7],inactive
same,outcome,[8],inactive
same,AC50,[9],5.59 µM (active)
same,AC50,[10],113 µM (active)
same,outcome,[11],inactive
same,outcome,[12],inactive
same,AC50,[13],3.82 µM (active)
same,outcome,[14],inactive
same,outcome,[15],inactive
same,outcome,[16],inactive
same,outcome,[17],inactive
same,outcome,[18],inactive
CCOCCOCCO,outcome,[1],inactive
same,outcome,[2],inactive
same,outcome,[3],inactive
same,outcome,[4],inactive
same,outcome,[5],inactive
same,outcome,[6],inactive
same,outcome,[8],inactive
same,outcome,[9],inactive
same,outcome,[11],inactive
same,outcome,[12],inactive
same,outcome,[13],inactive
same,outcome,[14],inactive
same,outcome,[19],inactive
same,outcome,[15],inactive
same,outcome,[16],inactive
same,outcome,[17],inactive
same,outcome,[18],inactive
CCc1cc(C2=C(C(=O)O)N(c3ccccc3C(F)(F)F)S(=O)(=O)c3ccccc32)cc2c1OCO2,outcome,[1],inactive
same,outcome,[2],inactive
same,outcome,[3],inactive
same,outcome,[4],inactive
same,outcome,[5],inactive
same,outcome,[6],inactive
same,outcome,[7],inactive
same,outcome,[8],inactive
same,outcome,[9],inactive
same,outcome,[10],inactive
same,outcome,[11],inactive
same,outcome,[12],inactive
same,outcome,[13],inactive
same,outcome,[14],inactive
same,AC50,[15],38.6 µM (active)
same,outcome,[16],inactive
same,outcome,[17],inactive
CN(C)CCCN1c2ccccc2Sc2ccc(Cl)cc21,AC50,[1],81.2 µM (active)
same,AC50,[2],112 µM (active)
same,AC50,[3],26 µM (active)
same,outcome,[4],inactive
same,AC50,[5],26 µM (active)
same,AC50,[6],107 µM (active)
same,AC50,[7],25.2 µM (active)
same,AC50,[8],100 µM (active)
same,outcome,[9],inactive
same,outcome,[10],inactive
same,outcome,[11],inactive
same,outcome,[12],inactive
same,outcome,[13],inactive
same,AC50,[14],9.33 µM (active)
same,outcome,[19],inactive
same,outcome,[16],inactive
same,outcome,[17],inactive
same,outcome,[18],inactive
NCCOCCOCCN,AC50,[1],6.09 µM (active)
same,outcome,[2],inactive
same,AC50,[3],15.8 µM (active)
same,AC50,[4],96.6 µM (active)
same,AC50,[5],76.5 µM (active)
same,outcome,[6],inactive
same,AC50,[7],100 µM (active)
same,AC50,[8],7.09 µM (active)
same,AC50,[9],84.5 µM (active)
same,AC50,[10],3.84 µM (active)
same,outcome,[11],inactive
same,outcome,[12],inactive
same,outcome,[13],inactive
same,outcome,[14],inactive
same,outcome,[15],inactive
same,outcome,[16],inactive
same,outcome,[17],inactive
Cc1c(C)c2c(c(C)c1O)CCC(C)(COc1ccc(CC3SC(=O)NC3=O)cc1)O2 (stereo unspecified),AC50,[1],89.5 µM (active)
same,AC50,[2],135 µM (active)
same,AC50,[3],54.3 µM (active)
same,outcome,[4],inactive
same,outcome,[5],inactive
same,AC50,[6],78.4 µM (active)
same,outcome,[7],inactive
same,AC50,[8],65.2 µM (active)
same,AC50,[9],61.8 µM (active)
same,outcome,[11],inactive
same,outcome,[12],inactive
same,outcome,[13],inactive
same,AC50,[14],6.81 µM (active)
same,outcome,[19],inactive
same,AC50,[15],9.14 µM (active)
same,outcome,[16],inactive
same,outcome,[17],inactive
same,outcome,[18],inactive
Cc1ccc(C(C)(C)C)c(O)c1,AC50,[1],105 µM (active)
same,AC50,[2],111 µM (active)
same,AC50,[3],100 µM (active)
same,outcome,[4],inactive
same,AC50,[5],110 µM (active)
same,outcome,[6],inactive
same,outcome,[7],inactive
same,outcome,[8],inactive
same,outcome,[9],inactive
same,AC50,[11],147 µM (active)
same,outcome,[12],inactive
same,AC50,[13],100 µM (active)
same,AC50,[14],167 µM (active)
same,outcome,[16],inactive
same,outcome,[17],inactive
same,outcome,[18],inactive
